For experiment [1], the system named is TRPC4 beta (transient receptor potential cation channel C4), mouse. The experiment is described as follows: TRPC4 cation channel opening, retest – cell-based, Fluo4 calcium, HEK293 TRPC4beta/mu-opioid, duplicates, 10 µM, confirmation (AID 2426;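 active = fluorescence ratio normalized to control raised more than 50% in primary screen plus both repeat runs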;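 note: percent rise of integrated ratio over buffer wells lacking compound which define 0%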). The settings on record: Fluo4 calcium fluorescence, at 10 µM; stronger effect = higher value.
The subject of experiment [2] is transient receptor potential cation channel C4 beta (TRPC4), mouse. The experiment is described as follows: TRPC4 cation channel opening, second retest – cell-based, second round, Fluo4, HEK293 TRPC4beta/mu-opioid, 1 µM, confirmation (AID 2461;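 active = primary screen active and over 50% activation in each of two duplicate runs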;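 for activation: 0% = wells without test compound as baseline of integrated fluorescence ratio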). The settings on record: Fluo4 calcium fluorescence, at 1 µM; stronger effect = higher value.
In experiment [3] the test system is TRPC4 (transient receptor potential cation channel C4 beta), mouse. Nature of the experiment: potentiation of DAMGO EC20 TRPC4 response – cell-based, second round, Fluo-4, HEK293 TRPC4beta/mu-opioid, 1 µM, confirmation (AID 2554;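 active = primary screen hit whose fluorescence ratio, in both repeats, exceeds the weak agonist control mean by 3 SD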). The conditions noted are these: DAMGO EC20, Fluo-4 calcium flux, at 1 µM; stronger effect = higher value.
For experiment [4], the system named is TRPC4 beta (transient receptor potential cation channel C4), mouse. The experiment is described as follows: potentiation of DAMGO EC20 TRPC4 response – cell-based, Fluo-4, HEK293 TRPC4beta/mu-opioid, confirmation (AID 2555;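 active = primary screen hit whose calcium fluorescence ratio, in both repeats, exceeds the weak agonist control mean by 3 SD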). The settings on record: DAMGO EC20, Fluo-4 calcium flux, at 10 µM; stronger effect = higher value. A general note: A change in cytosolic calcium serves as a functional read-out for many receptors and channels.

Experiment [5] deals with Short transient receptor potential channel 4 (Mus musculus) (UniProt Q9QUQ5). Nature of the experiment: blockers of DAMGO-evoked TRPC4 calcium flux – cell-based, Fluo4, HEK293 TRPC4beta/mu-opioid, confirmation (AID 2636;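 active = calcium signal cut by more than 3 SD below the full-agonist control yet still positive, in both repeats and the earlier primary screen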). The settings on record: at 10 µM; stronger effect = higher value.
Experiment [6] shares this target. Nature of the experiment: blockers of DAMGO-evoked TRPC4 calcium flux – cell-based, second round, Fluo4, HEK293 TRPC4beta/mu-opioid, 1 µM, confirmation (AID 2637;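 active = calcium signal ratio cut to more than 3 SD under the fully stimulated control mean yet still positive, in both repeats and the primary screen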;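 for inhibition: percent of integrated ratio relative to wells lacking test compound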). The settings on record: at 1 µM; stronger effect = higher value.
For experiment [7] the target is unchanged. The experiment is described as follows: potentiation of DAMGO-evoked TRPC4 calcium signal – cell-based, HEK293 TRPC4/mu-opioid, Fluo-4 calcium, EC20 DAMGO, dose response (AID 434941;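 active = earlier screen potentiator hit that boosts the TRPC4 ion channel at some dose, with a dose response; inactive = no potentiation, no dose response, or not a prior hit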;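 note: calcium entry triggered by an EC20 dose of DAMGO at the co-expressed mu-opioid receptor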).
The target is the same in experiment [8]. The experiment is described as follows: block of DAMGO-driven TRPC4 calcium entry – cell-based, HEK293 TRPC4/mu-opioid, Fluo-4 calcium, dose response (AID 434942;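 active = primary screen inhibitor hit that blocks the TRPC4 channel at some tested dose, yielding a dose curve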).
The target in experiment [9] is Short transient receptor potential channel 6 (Mus musculus) (UniProt Q61143). The experiment is described as follows: TRPC6 blockade by TRPC4 inhibitor hits – cell-based, HEK293, membrane potential dye, duplicate, selectivity assay for TRPC4 inhibitor project, confirmation (AID 434948;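 active = active in primary screen and both duplicates, each dropping signal beyond three positive-control SD with fluorescence still positive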). The conditions noted are these: HEK293 TRPC6, membrane potential dye fluorescence, at 10 µM, stimulated with maximal-effect acetylcholine; stronger effect = higher value.

Experiment [10] has the same target. Nature of the experiment: TRPC6 opening by TRPC4 activator hits – cell-based, HEK293, membrane potential dye, duplicate, selectivity assay for TRPC4 activator project, confirmation (AID 434950;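 active = membrane potential signal rise above negative control mean plus 3 SD in both duplicates, also active in the earlier TRPC4 screen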;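 for activation: 0% = buffer only wells and 100% = acetylcholine maximal-effect wells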). The conditions noted are these: HEK293 TRPC6, membrane potential fluorescence, at 10 µM; activation: stronger effect = higher value; outcome: activation.
For experiment [11] the target is unchanged. The experiment is described as follows: positive modulators of mouse TRPC6 channel – HEK293 cells, membrane potential dye, duplicate, selectivity assay for TRPC4 potentiator project, confirmation (AID 434952). The conditions noted are these: HEK293 TRPC6, membrane potential dye fluorescence, at 10 µM, maximal acetylcholine added after compound; stronger effect = higher value.

Experiment [12] deals with Short transient receptor potential channel 4 (Mus musculus) (UniProt Q9QUQ5). The experiment is described as follows: calcium flux activators in TRPC4/5HT1a cells, counter-screen for TRPC4 activator project, cell-based, second counter screen, HEK293 TRPC4/5HT1a, Fluo-4 (AID 434977;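 active = calcium signal rise above buffer-control mean plus 5 SD in both duplicates, and also a hit in the primary screen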;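 for activation: plate controls were assay buffer for no effect and maximal serotonin response for full effect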). The conditions noted are these: Fluo-4 calcium flux, at 10 µM; stronger effect = higher value.
A short description of experiment [13]: serotonin-gated TRPC4 signal block – cell-based, second counter screen, HEK293 TRPC4/5HT1a, Fluo-4, counter-screen for TRPC4 inhibitor project, confirmation (AID 434978;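 active = primary screen active whose calcium signal fell more than 3 SD beyond the full-serotonin control mean in both duplicate plates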;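 note: serotonin given first at submaximal then at maximal dose after compound preincubation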). The conditions noted are these: Fluo-4 calcium flux, at 10 µM, serotonin added to trigger calcium flux; stronger effect = higher value. (In general: Counterscreens check selectivity or assay interference.)

In experiment [14] the test system is TRPC4 (mouse), co-expressed with 5HT1a in HEK293. The experiment is described as follows: enhancement of serotonin-evoked TRPC4 response – cell-based, second counter screen, HEK293 TRPC4/5HT1a, Fluo-4, counter-screen for TRPC4 potentiator project, confirmation (AID 434979;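 active = signal rise over 3 SD above mean of control wells given weak agonist, in both repeats and first screen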). The settings on record: Fluo-4 calcium flux, at 10 µM, serotonin added at its EC20 dose; stronger effect = higher value.

Experiment [15] is described as follows: nonspecific calcium rise without TRPC4 – cell-based, HEK293 mu-opioid receptor line, counter-screen for TRPC4 activator project, confirmation (AID 449723;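 active = hit in primary screen, with calcium signal over 5 SD above buffer well mean in both duplicates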;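 note: counter screen cells carry the mu-opioid receptor alone and lack TRPC4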). The conditions noted are these: HEK293 mu-opioid cells, Fluo-4 calcium fluorescence, at 10 µM; stronger effect = higher value.
Experiment [16] is described as follows: nonspecific potentiation of DAMGO calcium response – cell-based, HEK293 mu-opioid receptor line, counter-screen for TRPC4 allosteric potentiator project, confirmation (AID 449724;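 active = calcium signal rise more than 3 SD above the low-dose agonist control mean, in both duplicate plates and the primary screen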;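 note: HEK293 cells carrying mu-opioid receptor only with no TRPC4 channel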). The conditions noted are these: HEK293 mu-opioid receptor cells, Fluo-4 calcium flux, at 10 µM, compound added before EC20 DAMGO stimulus; stronger effect = higher value.
Experiment [17] is described as follows: nonspecific flux increase, KCNQ1-free cells – parental CHO cells, counter-screen for KCNQ1 potentiator project (AID 493006;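 active = duplicate-averaged activation above buffer control mean plus 5 SD of those controls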;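 for activation: fluorescence ratio of max minus min over baseline after K+ and Tl+ depolarization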). The settings on record: parental CHO-K1 cells, FluxOR thallium flux, at 10 µM; stronger effect = higher value.
In experiment [18] the target is Potassium voltage-gated channel subfamily KQT member 1 (Homo sapiens) (UniProt P51787). Nature of the experiment: enhancement of KCNQ1 channel thallium flux – FluxOR thallium flux, CHO cells, duplicates, confirmation (AID 493007;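 active = potentiation averaged over duplicate wells exceeding buffer-only control mean by more than 3 SD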;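 for outcome: cells depolarized by a potassium plus thallium sulfate stimulus after compound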;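 for potentiation: 0% = buffer-only wells and 100% = R-L3 activator control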). The settings on record: KCNQ1 cell line, FluxOR thallium flux fluorescence, at 10 µM; stronger effect = higher value, % of reference activator effect, buffer zero.

The target in experiment [19] is Potassium voltage-gated channel subfamily KQT member 2 (Rattus norvegicus) (UniProt O88943). The experiment is described as follows: KCNQ2 thallium flux enhancement – KCNQ2-CHO-K1 cells, selectivity assay for KCNQ1 potentiator project (AID 493009;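 active = mean duplicate potentiation above the buffer control mean plus 5 SD of buffer wells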;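 note: assay conditions were tuned for KCNQ1 rather than KCNQ2 modulators; signal is max minus min fluorescence divided by baseline after thallium stimulus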). The conditions noted are these: FluxOR thallium flux fluorescence, at 10 µM; stronger effect = higher value, scaled: buffer 0, activator control 100.

Experiment [20] deals with Potassium voltage-gated channel subfamily KQT member 1 (Homo sapiens) (UniProt P51787). The experiment is described as follows: KCNQ1 activators by electrophysiology – IonWorks patch clamp, KCNQ1-CHO cells, orthogonal assay for KCNQ1 potentiator project, confirmation (AID 493184;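 active = current rise at least 3 SD above the untreated control mean in each of two repeat wells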). The conditions noted are these: automated patch clamp current, at 10 µM; stronger effect = higher value. (Patch clamp records ionic current or voltage across a cell membrane.)

The structures appear in SMILES notation. For some of these results: Measured potencies and affinities stand elsewhere. Calls of active or inactive are those of the source.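 Rule for the calls, unless noted: active = compound raising the membrane signal above positive-control mean plus 3 SD in both repeats, and a primary screen hit; inactive = the rest.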

Short transient receptor potential channel 4 (Mus musculus), sequence (Q9QUQ5 whole entry, looked up): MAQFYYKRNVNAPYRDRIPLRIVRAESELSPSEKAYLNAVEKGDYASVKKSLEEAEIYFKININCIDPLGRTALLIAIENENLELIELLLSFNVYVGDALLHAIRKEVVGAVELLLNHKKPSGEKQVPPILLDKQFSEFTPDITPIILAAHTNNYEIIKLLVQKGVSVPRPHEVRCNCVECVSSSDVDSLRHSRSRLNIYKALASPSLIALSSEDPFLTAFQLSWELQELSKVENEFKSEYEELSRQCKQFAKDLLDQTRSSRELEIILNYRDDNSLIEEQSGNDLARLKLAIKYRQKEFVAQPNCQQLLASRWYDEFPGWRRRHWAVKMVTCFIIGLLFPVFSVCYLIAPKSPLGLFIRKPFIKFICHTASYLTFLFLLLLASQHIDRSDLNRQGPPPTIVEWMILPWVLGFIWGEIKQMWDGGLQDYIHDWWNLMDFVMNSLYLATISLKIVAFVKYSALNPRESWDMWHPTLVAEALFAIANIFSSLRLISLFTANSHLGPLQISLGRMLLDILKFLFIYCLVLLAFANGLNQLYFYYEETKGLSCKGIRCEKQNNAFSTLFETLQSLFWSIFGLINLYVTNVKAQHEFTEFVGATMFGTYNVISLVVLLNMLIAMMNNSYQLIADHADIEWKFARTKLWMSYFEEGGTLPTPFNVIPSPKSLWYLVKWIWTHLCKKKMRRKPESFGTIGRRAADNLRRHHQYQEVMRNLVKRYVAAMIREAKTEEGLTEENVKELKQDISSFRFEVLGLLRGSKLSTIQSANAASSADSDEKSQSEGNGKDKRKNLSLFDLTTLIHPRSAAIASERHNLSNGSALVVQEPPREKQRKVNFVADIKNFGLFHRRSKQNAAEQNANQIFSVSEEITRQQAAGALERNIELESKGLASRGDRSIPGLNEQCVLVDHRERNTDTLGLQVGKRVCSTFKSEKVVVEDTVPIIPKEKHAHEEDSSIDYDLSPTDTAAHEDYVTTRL
Potassium voltage-gated channel subfamily KQT member 1 (Homo sapiens), sequence (P51787 whole entry, looked up): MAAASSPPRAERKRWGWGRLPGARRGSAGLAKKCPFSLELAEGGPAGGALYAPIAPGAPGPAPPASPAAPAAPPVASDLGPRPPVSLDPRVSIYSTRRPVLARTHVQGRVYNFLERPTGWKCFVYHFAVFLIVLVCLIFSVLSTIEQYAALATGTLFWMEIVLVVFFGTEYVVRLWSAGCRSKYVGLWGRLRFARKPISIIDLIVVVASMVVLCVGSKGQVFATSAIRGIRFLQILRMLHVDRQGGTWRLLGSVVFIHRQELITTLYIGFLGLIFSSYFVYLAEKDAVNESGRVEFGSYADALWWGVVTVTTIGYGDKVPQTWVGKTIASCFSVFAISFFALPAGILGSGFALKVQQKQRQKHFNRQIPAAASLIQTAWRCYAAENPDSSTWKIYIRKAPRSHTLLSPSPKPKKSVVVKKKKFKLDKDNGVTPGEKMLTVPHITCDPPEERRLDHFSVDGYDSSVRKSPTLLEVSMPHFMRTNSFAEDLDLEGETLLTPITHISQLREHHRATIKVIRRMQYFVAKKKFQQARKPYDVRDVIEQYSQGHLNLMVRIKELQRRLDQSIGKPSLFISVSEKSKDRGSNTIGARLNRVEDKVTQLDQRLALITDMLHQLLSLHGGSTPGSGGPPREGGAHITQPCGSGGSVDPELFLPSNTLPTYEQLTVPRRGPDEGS
Potassium voltage-gated channel subfamily KQT member 2 (Rattus norvegicus), sequence (O88943 whole entry, looked up): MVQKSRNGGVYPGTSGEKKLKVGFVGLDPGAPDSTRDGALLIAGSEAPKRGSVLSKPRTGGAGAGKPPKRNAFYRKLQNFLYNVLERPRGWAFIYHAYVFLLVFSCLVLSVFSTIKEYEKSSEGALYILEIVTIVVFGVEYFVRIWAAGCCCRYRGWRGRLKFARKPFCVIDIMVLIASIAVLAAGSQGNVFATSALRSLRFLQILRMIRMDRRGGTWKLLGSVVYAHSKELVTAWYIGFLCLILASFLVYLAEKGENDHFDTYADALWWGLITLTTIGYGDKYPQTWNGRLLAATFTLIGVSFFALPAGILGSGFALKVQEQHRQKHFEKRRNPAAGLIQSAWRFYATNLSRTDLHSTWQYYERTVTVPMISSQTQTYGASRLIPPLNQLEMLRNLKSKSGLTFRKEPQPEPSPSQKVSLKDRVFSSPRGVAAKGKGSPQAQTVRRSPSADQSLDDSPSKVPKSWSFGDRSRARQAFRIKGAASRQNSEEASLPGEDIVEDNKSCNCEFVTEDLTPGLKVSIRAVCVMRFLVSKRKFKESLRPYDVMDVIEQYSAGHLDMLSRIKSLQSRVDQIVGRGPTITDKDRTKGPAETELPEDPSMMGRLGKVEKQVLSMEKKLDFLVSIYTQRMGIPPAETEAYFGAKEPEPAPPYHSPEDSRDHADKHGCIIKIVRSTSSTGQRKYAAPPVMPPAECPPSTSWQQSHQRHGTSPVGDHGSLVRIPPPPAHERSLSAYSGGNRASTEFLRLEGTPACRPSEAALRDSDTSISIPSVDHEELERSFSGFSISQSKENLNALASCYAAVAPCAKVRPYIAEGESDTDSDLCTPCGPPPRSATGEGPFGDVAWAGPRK
Short transient receptor potential channel 6 (Mus musculus), sequence (Q61143 whole entry, looked up): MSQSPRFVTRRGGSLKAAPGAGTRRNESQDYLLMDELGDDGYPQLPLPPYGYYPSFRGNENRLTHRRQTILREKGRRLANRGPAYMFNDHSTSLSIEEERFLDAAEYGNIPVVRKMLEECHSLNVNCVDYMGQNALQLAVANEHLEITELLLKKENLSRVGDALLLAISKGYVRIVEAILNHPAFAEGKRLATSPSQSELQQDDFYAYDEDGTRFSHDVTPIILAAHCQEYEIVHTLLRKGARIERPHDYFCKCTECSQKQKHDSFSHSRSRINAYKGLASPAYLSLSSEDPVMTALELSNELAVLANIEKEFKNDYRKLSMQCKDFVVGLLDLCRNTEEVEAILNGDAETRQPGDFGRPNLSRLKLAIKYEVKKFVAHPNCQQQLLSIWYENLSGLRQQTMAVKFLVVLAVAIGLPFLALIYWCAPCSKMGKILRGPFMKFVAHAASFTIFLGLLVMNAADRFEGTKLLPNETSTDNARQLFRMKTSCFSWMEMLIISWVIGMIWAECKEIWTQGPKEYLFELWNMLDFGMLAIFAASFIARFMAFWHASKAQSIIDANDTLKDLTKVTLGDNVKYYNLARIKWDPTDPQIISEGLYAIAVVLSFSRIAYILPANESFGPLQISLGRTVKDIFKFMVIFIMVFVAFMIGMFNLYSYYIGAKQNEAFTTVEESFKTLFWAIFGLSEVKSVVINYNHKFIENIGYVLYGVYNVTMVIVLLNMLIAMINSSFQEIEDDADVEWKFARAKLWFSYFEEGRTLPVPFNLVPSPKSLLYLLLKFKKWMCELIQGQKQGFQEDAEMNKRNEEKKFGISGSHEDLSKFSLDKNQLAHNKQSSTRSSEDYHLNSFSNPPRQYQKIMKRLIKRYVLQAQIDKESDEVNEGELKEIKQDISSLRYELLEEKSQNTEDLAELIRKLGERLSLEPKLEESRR

On to `COC(=O)C1=NN(C(=O)c2cccc(Br)c2)C(O)(c2ccc(Cl)cc2)C1` (centres undefined), for which the activation in experiment [1] is 121% (active); in experiment [12], 98.1% (active); in experiment [17], 575% (active). Moreover, the result in [2], in experiment [3], in experiment [4], in experiment [5], in experiment [6] and in experiment [7] was inactive. The result in experiment [8], in experiment [9], in [10], in experiment [11], in experiment [13] and in experiment [14] was inactive. For the same compound, the outcome in experiment [15], in experiment [16] and in experiment [20] was inactive. Also, the potentiation in experiment [18] was 318% (active); in [19], 745% (active).

As for `COC(=O)C1=NN(C(=O)c2ccc(C)cc2)C(O)(c2ccc(Cl)cc2)C1` (centres undefined), the activation was 160% (active) in experiment [1]; 315% (active) in [10]; 96.9% (active) in [12]; 67.6% (active) in experiment [15]; 602% (active) in [17]. Moreover, the result in experiment [2], in [3], in [4], in [5], in experiment [6] and in [7] was inactive. Besides, the outcome in [8], in experiment [9], in experiment [11], in [13], in [14] and in experiment [16] was inactive. Moreover, the outcome in experiment [20] was inactive. Besides, in experiment [18], the potentiation was 280% (active).

What is called inhibition is the change of the read-out against control, counted positive when it falls. In the case of `COc1ccc(C(CNC(=O)Cc2ccc3ccccc3c2)N(C)C)cc1` (centres undefined), the activation in experiment [1] was 171% (active); in experiment [2], 88% (active); in [10] it was 55.5% (active). For the same compound, the outcome in [3], in experiment [4], in [5], in [7], in [9] and in [11] was inactive. Moreover, the result in [12], in [13], in experiment [14], in experiment [15] and in [16] was inactive. In addition, the inhibition in experiment [6] is 98% (active).

As for `CN1C2C=C(N(CCc3c[nH]c4ccccc34)C(=O)c3ccc(Cl)cc3)CC1CC2` (centres undefined), in experiment [1], the activation is 130% (active). Further, the result in [2], in [3], in experiment [4], in [5], in experiment [7] and in [9] was inactive. Further, the result in [10], in [11], in experiment [12], in [13], in experiment [14] and in experiment [15] was inactive. Further, the outcome in [16] was inactive. For the same compound, the inhibition in [6] is 80% (active).

Regarding `CC1CN(C(=O)c2ccc(NS(=O)(=O)c3ccc(C(C)(C)C)cc3)cc2)CC(C)O1` (centres undefined), the activation in experiment [1] was 63% (active); in [10] it was 39.5% (active); in experiment [12], 30.9% (active); in experiment [15], 16.1% (active). Further, the result in experiment [2], in experiment [3], in [4], in [5], in [6] and in experiment [7] was inactive. Also, the outcome in experiment [8], in [9], in [11], in [13], in experiment [14] and in [16] was inactive. Also, the result in [17], in experiment [18], in experiment [19] and in [20] was inactive.

Turning to `Cc1cccc(C(=O)NNC(=S)NC(=O)c2ccccc2)c1`, the activation in [1] is 230% (active); in [10], 54.5% (active); in [12], 153% (active); in [15] it was 83.3% (active). The outcome in experiment [2], in experiment [3], in experiment [4], in [5], in [6] and in [7] was inactive. Further, the result in experiment [8], in experiment [9], in [11], in experiment [13], in [14] and in experiment [16] was inactive. Moreover, the result in experiment [17] and in experiment [20] was inactive. Moreover, the potentiation in experiment [18] was 74.5% (active); in [19], 192% (active).

These data come from PubChem BioAssay.
